# Screening data (PubChem BioAssay)
# An excerpt weighted towards active compounds, which were near 4.7% of everything screened.
# TRHR ag: qHTS for Small Molecule Agonists and Allosteric Enhancers of Human TRH Receptor: Primary Screen for Agonists; TRHR cells, calcium flux fluo-8, FDSS agonist mode; activation, % at 2 µM; 360,000 compounds, 0.18% hits; AID 493084, 2011; also: 0% is about no effect
# Target sequence (P34981 whole entry, looked up): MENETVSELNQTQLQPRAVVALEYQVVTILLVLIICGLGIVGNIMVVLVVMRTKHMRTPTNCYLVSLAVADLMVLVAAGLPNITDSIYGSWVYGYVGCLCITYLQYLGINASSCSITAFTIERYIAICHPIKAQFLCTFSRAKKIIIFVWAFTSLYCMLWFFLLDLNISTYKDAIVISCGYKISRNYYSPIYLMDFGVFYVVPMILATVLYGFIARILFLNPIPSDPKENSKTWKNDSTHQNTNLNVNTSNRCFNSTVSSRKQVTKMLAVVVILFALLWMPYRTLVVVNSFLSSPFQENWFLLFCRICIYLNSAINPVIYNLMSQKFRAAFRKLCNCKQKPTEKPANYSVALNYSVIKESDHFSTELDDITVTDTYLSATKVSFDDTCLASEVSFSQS
#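 Agonist-mode FDSS calcium read (Ex 480/Em 530, 1 s cycles) in 1536-well TRHR cells with fluo-8 dye, after 10-cycle baseline and 23 nL compound addition; TRH at EC20 (10 nM final) added afterwards for the enhancer phase.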
# TRHR enhancer: qHTS for Small Molecule Agonists and Allosteric Enhancers of Human TRH Receptor: Primary Screen for Enhancers. enhancement, % at 2 µM. 360,000 compounds, 0.66% hits. TRHR cells, fluo-8 calcium fluorescence, EC20 TRH enhancement; in the data active = enhancement above about 30%; also: 0% is about no effect
#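 TRHR-expressing cells loaded with fluo-8 calcium dye were read kinetically (ex 480/em 530) during compound addition, then stimulated with an EC20 of TRH (10 nM final). Enhancement of the Gq-mediated intracellular calcium response was scored.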
# D1 agonist: Allosteric Agonists of the Human D1 Dopamine Receptor: qHTS. HEK293 T-REx D1 cells, calcium flux, agonist mode. activation, % at 2 µM. 360,000 compounds, 1% hits. AID 504660, 2011; also: 0% is about no effect
#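 Tetracycline-induced HEK293 TREx D1 cells, force-coupled to calcium signalling, were dye-loaded with a no-wash calcium kit. Compound was pin-added after a 10 s baseline. Fluorescence was read kinetically at 1 cycle/s for 180 s, with calcium rises flagged as agonism.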
# D1 antag: Antagonist of Human D 1 Dopamine Receptor: qHTS | HEK293 TREx D1 cells, calcium flux, dopamine EC80; active compounds read low | 360,000 compounds, 3.2% hits | activity change, negative = inhibition, % at 10 µM | D(1A) dopamine receptor (Homo sapiens), P21728 | AID 504652, 2011; in the data active = activity change below about -30%; also: % is scaled to controls: 0 for no effect and ±100 for the full control effect
#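 Antagonism measured as reduced calcium response to an EC80 dopamine addition following 180 s compound pre-read; cells were inducible HEK293 Trex D1 plated overnight at 30 C, read kinetically at 1 cycle/sec.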
# D1 potentiator: Potentiators of Human D1 Dopamine Receptor: qHTS; HEK293 TREx D1 cells, calcium flux, dopamine EC20 potentiation; potentiation, % at 10 µM; 360,000 compounds, 0.036% hits; AID 504651, 2011; in the data active = potentiation above about 30%; also: 0% is about no effect
# The depositor's hits bear a star; . = no result shown. Rule as the data show it, unless noted: active = activation above about 30%; inactive = the rest.
SMILES,TRHR ag,TRHR enhancer,D1 agonist,D1 antag,D1 potentiator
COc1cccc(-c2c(C(=O)N/N=C(\C)c3ccco3)nnn2-c2nonc2N)c1,5.0,20.3,46.8*,34.0,2.2
CCc1ccc(S(=O)(=O)Nc2cc3c(cc2C)n(C)c(=O)c(=O)n3C)cc1,0.2,-2.0,-0.9,-5.6,-5.7
CCOC(=O)c1[nH]c(C)c(C(=O)OC)c1C,-0.1,-8.5,1.0,-1.1,-5.5
Cc1sc2nc(CN3CCCC3)nc(N3CCN(S(=O)(=O)c4cccs4)CC3)c2c1C,-0.1,-16.4,2.2,-6.0,1.9
CCOc1ccc(NC(=O)CN2C(=O)NC(C)(c3ccc(OC(F)F)cc3)C2=O)cc1 (stereo not given),8.7,-3.7,38.0*,-42.9*,-14.8
O=C(Nc1ccc(CN2CCCCC2)cc1)c1cccc(F)c1,1.2,-2.6,2.8,9.3,-8.3
Cc1ccc(NS(=O)(=O)c2ccc3c(c2)oc(=O)n3C)cc1,-0.1,-4.6,11.9,-3.5,0.4
CCCCC(=NCCc1c(C)[nH]c2ccc(OC)cc12)C1=C(O)CC(c2ccccc2)CC1=O (stereo not given),-0.6,-6.7,6.2,-34.3*,9.6
CN(Cc1ccccc1)S(=O)(=O)c1ccc(Cl)nc1,-1.0,2.8,0.3,2.4,1.3
COc1ccc(CN2CCN(c3ncnc4sc5c(c34)CC(C)CC5)CC2)cc1F (stereo not given),0.3,1.2,-2.4,18.1,-1.1
Cc1ccccc1CN1C(=O)c2ccccc2S(=O)c2ccc(C(=O)NCc3ccco3)cc21 (stereo not given),0.2,-2.1,3.4,-18.2,-1.4
Cc1ccccc1CNC(=O)Nc1ccc2c(c1)N(C)C(=O)c1ccccc1S2,-0.2,1.2,1.3,-38.5*,-3.4
CC1(C(=O)NC2CCCCC2)Cc2ccccc2C(=O)N1Cc1ccccc1Cl (stereo not given),1.0,-5.3,1.9,0.8,1.8
COc1ccccc1N(CC(=O)NCCSc1ccccc1)S(C)(=O)=O,-0.3,-2.2,-0.6,-6.3,2.6
OCCN1CCN(CCCN2c3ccccc3Sc3ccc(Cl)cc32)CC1,1.8,1.0,11.7,-83.1*,-5.8
CC(C)NC(=O)c1sc(=S)n2c1[nH]c(=O)c1ccc(C(=O)NCCc3ccc(Cl)cc3)cc12,0.5,-8.9,3.1,-58.5*,-10.8
O=C(Nc1ccc(N2CCOCC2)cc1)c1cccc(S(=O)(=O)N2CCCC2)c1,0.1,0.7,9.9,-0.9,1.4
COc1ccc(N(CC(=O)Nc2nccs2)S(=O)(=O)c2c(C)nn(C)c2C)cc1,0.3,0.6,-0.5,-55.4*,-1.1
COc1cc(C=O)ccc1OCCOc1ccccc1[N+](=O)[O-],1.1,13.9,5.5,-37.3*,-4.0
COc1ccc(S(=O)(=O)N(CC(=O)NCCc2ccccc2)c2ccc(Cl)cc2)cc1,-1.4,3.8,40.4*,-20.5,-2.6
Cc1nc(-c2ccc(Cl)cc2)sc1CCNC(=O)C(=O)Nc1ccc2c(c1)OCCO2,0.8,-0.1,13.1,-14.9,-0.4
COc1ccc(-c2cc(C(F)(F)F)nc(SCC(=O)Nc3ccc(O)cc3)n2)cc1OC,-1.3,8.6,-0.2,-13.7,-1.1
Cc1occc1-c1nnc(SCC(=O)Nc2nc(C(C)(C)C)cs2)o1,0.3,-10.0,31.5*,.,-3.2
CCc1ccc(S(=O)(=O)c2c[nH]c3cc(OC)c(OC)cc3c2=O)cc1,0.1,5.3,-0.6,-42.9*,-3.8
CC1CCN(S(=O)(=O)c2ccc(C(=O)N3CCCC(C(F)(F)F)C3)cc2)CC1 (stereo not given),-0.2,4.0,7.5,-33.0*,-1.1
CCC(Sc1nncn2c1cc1oc(C)cc12)C(=O)Nc1ccc(F)cc1 (stereo not given),0.4,17.4,-0.1,-20.1,2.1
Cc1cc(C)c(O)c(NC(=S)NC(=O)Cc2ccccc2)c1,7.3,10.2,33.0*,-11.4,2.1
